{"source": "paper PMC4552634", "about": "“A New Set of Chemical Starting Points with Plasmodium falciparum Transmission-Blocking Potential for Antimalarial Drug Discovery” (PLoS ONE, 2015)", "note": "The campaign covered roughly 13,000 compounds. About 3,200 (25%) showed an effect of 50% or more. Some of the results follow."}
{"system": "P. falciparum stage V gametocytes", "design": "BacTiter-Glo ATP luminescence viability of purified stage V gametocytes in 384-well plates, per cent inhibition versus DMSO", "conditions": "48 h, 5 µM; inhibitor", "units": {"% Inhibition": "%"}}
{"smiles": "N#Cc1ccc(-c2ccc(C(=O)NCCCCN3CC=C(c4ccc5c(c4OCC4CC4)CCCC5)CC3)cc2)cc1", "note": "[TCMDC-138756]", "% Inhibition": 42.6}
{"smiles": "Cc1[nH]c(C)c(-c2ccc(-c3ccc(OC(F)(F)F)cc3)cc2)c(=O)c1Br", "note": "[TCMDC-134726]", "% Inhibition": 85.61}
{"smiles": "O=c1cc(NCCCNCc2scc(I)c2I)[nH]c2ccccc12", "note": "[TCMDC-140908]", "% Inhibition": -12.68}
{"smiles": "Cc1ccc(C(=O)c2oc3ccc4c(C)cc(=O)oc4c3c2C)cc1", "note": "[TCMDC-125583]", "% Inhibition": -7.355}
{"smiles": "N#Cc1cncc(-c2nc3c(N4CCCC(N)C4)cccc3n2CCNCc2ccccc2)c1", "note": "(centres unmarked) [TCMDC-135364]", "% Inhibition": -9.75}
{"smiles": "Fc1cccc(COc2ccc(Nc3ncnc4ccc(-c5nnc(C(F)(F)F)o5)cc34)cc2Cl)c1", "note": "[TCMDC-138162]", "% Inhibition": -34.34}
{"smiles": "CCN(CC)CCCn1c(N)c(-c2nc3ccccc3[nH]2)c2nc(C#N)c(C#N)nc21", "note": "[TCMDC-123680]", "% Inhibition": 117}
{"smiles": "CCCNC(=O)C1CCN(C(c2ccc(Cl)cc2)c2ccc(Cl)cc2)CC1", "note": "[TCMDC-135518]", "% Inhibition": 16.22}
{"smiles": "COc1ccc2cc(-c3nc(-c4c(Cl)cccc4Cl)[nH]c3-c3ccnc(NCCC4CCCN4C)c3)ccc2c1", "note": "(centres unmarked) [TCMDC-141248]", "% Inhibition": 70.07}
{"smiles": "COc1ccc2c(NN=Cc3ccncc3)cc(C)nc2c1", "note": "[TCMDC-142038]", "% Inhibition": 85.05}
{"smiles": "OC(CNCc1ccccc1OCc1ccccc1)c1cccc(I)c1", "note": "(centres unmarked) [TCMDC-140522]", "% Inhibition": 41.43}
{"smiles": "COC(=O)C(NC(=O)NC1CCN(c2ccnc(Nc3ccc(F)cc3)n2)C1)c1ccccc1", "note": "(centres unmarked) [TCMDC-133595]", "% Inhibition": 4.499}
{"smiles": "COc1ccc(-c2ccnc(-c3cccc(-c4ccccn4)n3)c2)cc1", "note": "[TCMDC-125008]", "% Inhibition": 155.4}
{"smiles": "O=C(NCCCCCN1CCCN(C(=O)Nc2ccc(F)c(C(F)(F)F)c2)CC1)C1CC1c1ccc(Cl)c(Cl)c1", "note": "(centres unmarked) [TCMDC-136254]", "% Inhibition": 10.75}
{"smiles": "N#Cc1cc([N+](=O)[O-])ccc1-n1nc(C(N)=O)n(Cc2cccc(F)c2)c1=S", "note": "[TCMDC-134721]", "% Inhibition": 80.05}
{"smiles": "CN(C)CCNCc1cccc(-c2ccc3c(Nc4cc(O)c(Cl)cc4F)ccnc3c2)c1", "note": "[TCMDC-138413]", "% Inhibition": 57.17}
{"smiles": "O=C(NCCc1ccc(Cl)c(Cl)c1)[C@@H]1CCCN1C(=O)c1ccc(O)c(-c2ccc(Cl)c(Cl)c2)c1", "note": "[TCMDC-140871]", "% Inhibition": 35.67}
{"smiles": "CCc1cn2c3c(cc(C(=O)N[C@@H](Cc4ccccc4)[C@H](O)CNCc4ccc(C)cc4)cc13)N(C)S(=O)(=O)CC2", "note": "[TCMDC-135924]", "% Inhibition": 11.35}
{"smiles": "Cl.Oc1cccc(Nc2nc(NCC3CCCO3)c3ccccc3n2)c1", "note": "(centres unmarked) [TCMDC-123641]", "% Inhibition": -25.34}
{"smiles": "CC(C)CN1C(=O)C(c2ccc(F)c(F)c2)=C(O)C1c1ccccc1", "note": "(centres unmarked) [TCMDC-141919]", "% Inhibition": 11.18}
{"smiles": "CCCc1cc(OC)c(C[C@H]2c3cc(O)c(Cl)cc3CCN2C)cc1OC", "note": "[TCMDC-137779]", "% Inhibition": 20.32}
{"smiles": "Cc1cc(N[C@@H](CC(C)C)C(=O)NCCc2ccccc2)nc(NCc2ccccc2C)n1", "note": "[TCMDC-134911]", "% Inhibition": -9.933}
{"smiles": "Cc1cc(Nc2ccc(OCc3ccccc3Cl)cc2)c2cc(Cl)ccc2n1", "note": "[TCMDC-123799]", "% Inhibition": -30.43}
{"smiles": "CCCOc1cc(NC(=O)Nc2ccnc3ccccc23)cc(OCCC)c1", "note": "[TCMDC-139491]", "% Inhibition": 3.955}
{"smiles": "CC(Oc1ccc(Cl)cc1)C(=O)N(C)C1CCN(CCCCCNC(=O)/C=C/c2ccc(Cl)c(Cl)c2)CC1", "note": "(centres unmarked) [TCMDC-139989]", "% Inhibition": -40.26}
{"smiles": "CCn1ccc2c(N3CCCC3=O)cc(C(=O)N[C@@H](Cc3ccccc3)[C@H](O)CNC(C)(C)CCCC(C)C)cc21", "note": "[TCMDC-135313]", "% Inhibition": 55.34}
{"smiles": "Cc1ccccc1C1CCN(C2CCC(NC(=O)c3cc(-c4ccc(Cl)cc4)cs3)CC2)CC1", "note": "(stereo not drawn) [TCMDC-133529]", "% Inhibition": 65.99}
{"smiles": "CCOc1ccccc1C1C(C(=O)C(C)(C)C)N2c3ccc(Br)cc3C=CC2C12C(=O)c1ccccc1C2=O", "note": "(centres unmarked) [TCMDC-125079]", "% Inhibition": 103.1}
{"smiles": "CS(=O)(=O)NCCCNCc1ccc(-c2ccc(-c3nc4cc(C(F)(F)F)ccc4[nH]3)cc2)cc1.O=C(O)C(F)(F)F", "note": "[TCMDC-133080]", "% Inhibition": -31.8}
{"smiles": "CC(=O)c1cccc(S(=O)(=O)NCCCNc2nc3cc(C)cc(C)c3cc2C#N)c1", "note": "[TCMDC-123734]", "% Inhibition": 8.065}
{"smiles": "CC1CN(Cc2ccccc2)CCN1c1ccc(NC(=O)c2ccc(F)cc2)cc1", "note": "(centres unmarked) [TCMDC-135002]", "% Inhibition": -13.42}
{"smiles": "COc1ccc2c(c1)ncn2-c1cc(OCc2ccncc2Br)c(C(N)=O)s1", "note": "[TCMDC-138876]", "% Inhibition": 39.96}
{"smiles": "N#Cc1ccc2c(c1)CCN(CCC1CCC(NC(=O)/C=C/c3cnc4ccccc4c3)CC1)CC2", "note": "(centres unmarked) [TCMDC-139662]", "% Inhibition": -42.99}
{"smiles": "CN1CCN(CCCN(Cc2csc(-c3ccc(CNCc4ccccc4)cc3)n2)S(=O)(=O)c2cccc3cccnc23)CC1", "note": "[TCMDC-141598]", "% Inhibition": 96.08}
{"smiles": "CCCCCCCc1cc(O)c2c3c(c(=O)oc2c1)CN(C)CC3", "note": "[TCMDC-124145]", "% Inhibition": 8.32}
{"smiles": "CCOc1ccc(C=CC(=O)Nc2ccc3nc(N4CCOCC4)cc(C)c3c2)cc1OC", "note": "[TCMDC-124420]", "% Inhibition": -58.06}
{"smiles": "O=C(NCc1cccs1)[C@H](Cc1ccccc1)Nc1ccnc(NCC2CCCCC2)n1", "note": "[TCMDC-134708]", "% Inhibition": -6.926}
{"smiles": "CCc1nc(N)nc(N)c1-c1ccc(C(C)(C)C)cc1", "note": "[TCMDC-137367]", "% Inhibition": 5.64}
{"smiles": "O=C(Cn1c(SCc2cccc(F)c2F)cc(=O)c2ccccc21)N(Cc1ccc(-c2ccc(C(F)(F)F)cc2)cc1)C1CCN(CCO)CC1", "note": "[TCMDC-141705]", "% Inhibition": 107.3}
{"smiles": "COc1cc(C(=O)N2CCC(CCN3CCC4(CC3)CN(S(C)(=O)=O)c3ccccc34)CC2Cc2ccc(Cl)c(Cl)c2)cc(OC)c1OC", "note": "(centres unmarked) [TCMDC-141627]", "% Inhibition": 50.03}
{"smiles": "Cc1cc(-c2ccc3c(c2)CCN(CCC2CCC(NC(=O)/C=C/c4ccccc4F)CC2)CC3)on1", "note": "(centres unmarked) [TCMDC-139974]", "% Inhibition": -78.86}
{"smiles": "Cc1ccc(S(=O)(=O)N2CCN(C(=O)c3cc(-c4cccs4)[nH]n3)CC2)c(C)c1", "note": "[TCMDC-124700]", "% Inhibition": 26.64}
{"smiles": "CCCN1CCC(NCc2cn(C)nc2-c2ccc(Oc3ccccc3)cc2)CC1", "note": "[TCMDC-124676]", "% Inhibition": 46.58}
{"smiles": "Cc1ccc(Cn2cnc3cc(C(=O)Nc4ccc(-c5ccc(CN(C)C)cc5)cc4)ccc3c2=O)o1", "note": "[TCMDC-132364]", "% Inhibition": 111.6}
{"smiles": "COc1cccc(C(=O)NC(NC(=S)Nc2ccc(OC)cc2[N+](=O)[O-])C(Cl)(Cl)Cl)c1", "note": "(centres unmarked) [TCMDC-124141]", "% Inhibition": 23.91}
{"smiles": "CCCCOC(=O)C1=C(C)NC2=C(C(=O)CCC2)C1c1ccc(OC)c(Br)c1", "note": "(stereo not drawn) [TCMDC-124210]", "% Inhibition": -70.69}
{"smiles": "N#Cc1ccnc(-c2ccc(CNC3CCN(CC4Cn5c(=O)ccc6ccc(F)c4c65)CC3)cc2)c1", "note": "(stereo not drawn) [TCMDC-134408]", "% Inhibition": -28.26}
{"smiles": "COc1ccccc1N1CCN(CCCCNC(=O)c2ccc(NC(=O)c3cc(Cl)cc(Cl)c3)cc2)CC1", "note": "[TCMDC-138236]", "% Inhibition": 3.866}
{"smiles": "COc1cc(C=Cc2ccc3ccccc3n2)cc(Br)c1OCC(=O)N(C)C", "note": "[TCMDC-124818]", "% Inhibition": 44.47}
{"smiles": "COc1c(C2CCN(CCCCNC(=O)c3cc(-c4ccc(C#N)cc4)n[nH]3)CC2)ccc2c1CCCC2", "note": "[TCMDC-134659]", "% Inhibition": -32.94}
{"smiles": "O=C(NC(c1ccc(Cl)cc1)c1ccc2cccnc2c1O)c1ccccc1", "note": "(centres unmarked) [TCMDC-123829]", "% Inhibition": -93.03}
{"smiles": "CC(C)NC(=O)c1cccc(-c2cccc(OCCN3CCSCC3c3ccccc3)c2)c1", "note": "(stereo not drawn) [TCMDC-134384]", "% Inhibition": 34.28}
{"smiles": "OC(CNC1CCCCC1)c1ccc(Cl)c(Cl)c1", "note": "(stereo not drawn) [TCMDC-123990]", "% Inhibition": 75.22}
{"smiles": "COc1cc2nc(NCC3CCCCC3)nc(NCc3ccccc3)c2cc1OC", "note": "[TCMDC-132014]", "% Inhibition": 59.54}
{"smiles": "COc1cc2c(=O)c(Cc3ccc(Cl)cc3)c(C)[nH]c2cc1F", "note": "[TCMDC-137280]", "% Inhibition": 22.18}
{"smiles": "COc1ccc2nccc([C@@H](O)CN3CCC(NCc4cc5c(cc4F)SCC(=O)N5)CC3)c2n1", "note": "[TCMDC-141432]", "% Inhibition": 52.03}
{"smiles": "c1ccc2[nH]c(-c3ccc(-c4ccc(CN5CCC(N6CCCCC6)CC5)cc4)s3)nc2c1", "note": "[TCMDC-136787]", "% Inhibition": 26.44}
{"smiles": "O=C(Nc1cc(F)cc(-c2cccnc2)c1)c1ccc2c(=O)n(Cc3ccccc3)cnc2c1", "note": "[TCMDC-132372]", "% Inhibition": 12.04}
{"smiles": "CCOc1cc(C)ccc1C1CCN(CCCCNC(=O)c2ccc(-c3ccc(C(F)(F)F)cn3)cc2)CC1", "note": "[TCMDC-138535]", "% Inhibition": 16.24}
{"smiles": "Cc1ccc2c(OCCN3CCC(Cc4cc5c(cc4F)OCC(=O)N5)CC3)cc(F)cc2n1", "note": "[TCMDC-141447]", "% Inhibition": -8.259}
{"smiles": "O=C(Nc1ccc(Cn2ncc(N3CCCNCC3)c(Cl)c2=O)cc1)Nc1cccc(Oc2ccccc2)c1", "note": "[TCMDC-133316]", "% Inhibition": 4.228}
{"smiles": "CCC1CCCCN1S(=O)(=O)c1ccc(OC)c(N2CCN(C(=O)C(Cl)(Cl)Cl)CC2)c1", "note": "(centres unmarked) [TCMDC-139255]", "% Inhibition": 3.13}
{"smiles": "COC(=O)C1(NC(=O)c2ccc(-n3nc(C)c(-c4ccccc4)c3N)cc2)CCCC1", "note": "[TCMDC-134041]", "% Inhibition": 30.38}
{"smiles": "COc1ccccc1N1CCN(C(C(=O)NCc2ccc3c(c2)OCO3)c2ccc3c(c2)OCCCO3)CC1", "note": "(centres unmarked) [TCMDC-135675]", "% Inhibition": -10.78}
{"smiles": "O=C(Nc1ccc([N+](=O)[O-])cc1Cl)c1cc2ccccc2cc1O", "note": "[TCMDC-123517]", "% Inhibition": 12.28}
{"smiles": "COc1ccccc1-n1c(-c2ccc3ccccc3c2)csc1=NC(=O)c1ccccc1", "note": "[TCMDC-125668]", "% Inhibition": -1.763}
{"smiles": "Cc1ccc(-c2ccc(Cl)cc2Oc2cnc(N)nc2N)o1", "note": "[TCMDC-132599]", "% Inhibition": 4.58}
{"smiles": "CN(c1ccc2c(c1)nc(NCc1ccc(F)cc1)n2C)c1ccnc(Nc2ccc(CS(C)(=O)=O)cc2)n1", "note": "[TCMDC-138747]", "% Inhibition": 36.21}
{"smiles": "CCOc1ccc(OCC)c(N2CCN(CCCCNC(=O)c3ccc(NC(=O)c4ccc(Cl)cc4)cc3)CC2)c1", "note": "[TCMDC-138224]", "% Inhibition": -9.659}
{"smiles": "COc1ccc(Br)cc1C1Nc2ccc3ccccc3c2C2=C1C(=O)CC(c1ccccc1)C2", "note": "(centres unmarked) [TCMDC-125675]", "% Inhibition": 55.64}
{"smiles": "Cc1nnc2c(NC(=O)/C=C/c3ccc(OC(F)(F)F)cc3)cc3cc(Cl)ccc3n12", "note": "[TCMDC-135918]", "% Inhibition": -12.77}
{"smiles": "CCN(CC)CCN(Cc1ccc(-c2ccc(C(F)(F)F)cc2)cc1)C(=O)Cn1c(CCc2ccc(F)cc2)nc(=O)c2ccccc21", "note": "[TCMDC-140943]", "% Inhibition": 79.23}
{"smiles": "O=C(NCC1CCN(Cc2ccc3c(c2)OCCO3)C1)c1cc(-c2ccccc2F)cs1.O=C(O)C(F)(F)F", "note": "(centres unmarked) [TCMDC-134459]", "% Inhibition": 14.42}
{"smiles": "CN1CCCc2ccc(NC(=O)c3cnc(-c4ccccc4)cn3)cc21", "note": "[TCMDC-141218]", "% Inhibition": -34.46}
{"smiles": "COc1ccc2nccc([C@@H](O)CN3CCC(NC(=O)c4ccc(C5(C(F)(F)F)N=N5)cc4)CC3)c2c1", "note": "[TCMDC-141324]", "% Inhibition": -7.709}
{"smiles": "O=C(Nc1ccc(C(F)(F)F)cc1)c1ccc(S(=O)(=O)NC2CCN(CC3CCCCC3)CC2)cc1", "note": "[TCMDC-133676]", "% Inhibition": -72.67}
{"smiles": "NCCCNc1nccc(N2CCc3ncnc(Nc4ccc(OCc5cccc(F)c5)c(Cl)c4)c3C2)n1", "note": "[TCMDC-135456]", "% Inhibition": 85.39}
{"smiles": "CCCC(C)NC(=O)[C@H](CC1CCCCC1)NC(=O)c1ccc(O)c(-c2ccc(OC)cc2)c1", "note": "(stereo partly drawn) [TCMDC-140801]", "% Inhibition": 27.46}
{"smiles": "OC(CN1CCN(Cc2ccccc2)CC1)Cn1c(-c2ccccc2)c(-c2ccccc2)c2ccccc21", "note": "(centres unmarked) [TCMDC-124021]", "% Inhibition": 9.388}
{"smiles": "COc1ccccc1-n1c(SCC(=O)Nc2ccccc2F)nc2cccnc21", "note": "[TCMDC-123647]", "% Inhibition": 7.521}
